Results: PubChem BioAssay AID720597 (Broad Institute, 2013)
Measured potencies and affinities stand elsewhere. The source made the active and inactive calls.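 Rule for the calls: active = fitted half-maximal dose no more than twice the top valid tested dose, for compounds that lower signal; inconclusive = fit invalid, or curve flat with activity between -70 and -30; inactive = potency past limit, curve flat within ±30, or signal increasing.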

target: NAD-dependent protein deacylase sirtuin-5, mitochondrial (Homo sapiens) (UniProt Q9NXA8); assay: SIRT5 deacylase inhibitors, dose response, biochemical, fluorescence imaging, cherry-pick, set 6 (AID 720597); details: Purified SirT5, succinyl-peptide-AMC/trypsin fluorescence; series mostly up to 15 µM;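 note: lower AMC signal can also come from blocking the trypsin step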
Sequence (Q9NXA8 whole entry, looked up): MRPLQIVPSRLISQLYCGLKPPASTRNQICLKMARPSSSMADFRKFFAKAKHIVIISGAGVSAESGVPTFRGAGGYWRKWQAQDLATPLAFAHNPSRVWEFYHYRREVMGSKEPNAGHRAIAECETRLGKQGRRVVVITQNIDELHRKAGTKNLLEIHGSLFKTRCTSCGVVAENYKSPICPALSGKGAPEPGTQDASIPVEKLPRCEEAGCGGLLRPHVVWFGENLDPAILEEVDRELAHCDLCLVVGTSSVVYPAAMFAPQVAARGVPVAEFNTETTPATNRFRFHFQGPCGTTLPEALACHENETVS

outcome, inactive:
O=C(C[C@H]1CC[C@H]2[C@@H](COC[C@@H](O)CN2S(=O)(=O)c2cccc(Cl)c2)O1)Nc1ccc(-c2ccccc2)cc1
O=C(NC1CCCCC1)[C@@H]1[C@@H](CO)[C@@H]2Cn3c(cccc3=O)[C@H]1N2CC1CCCCC1
O=C(C1CCC1)N1CC[C@H]2[C@H](CO)Nc3ccc(C#Cc4cccc(F)c4)cc3[C@H]21
C[C@@H]1CN([C@@H](C)CO)S(=O)(=O)c2ccc(C#C[C@@H](C)O)cc2O[C@@H]1CN(C)Cc1ccc(-c2ccccc2)cc1
Cc1noc(C)c1NC(=O)N(C)C[C@H]1OCCCC[C@@H](C)Oc2ccc(NS(=O)(=O)c3c(C)noc3C)cc2C(=O)N([C@H](C)CO)C[C@@H]1C
Cc1cccc(-c2ccc([C@@H]3[C@@H](CO)N4CCCCN(S(=O)(=O)c5ccccc5F)C[C@H]34)cc2)c1
C[C@@H]1CN([C@@H](C)CO)S(=O)(=O)c2ccc(C3=CCCCC3)cc2O[C@@H]1CN(C)C(=O)Cc1ccccc1
Cc1noc(C)c1NC(=O)Nc1cccc2c1O[C@@H](CN(C)Cc1ccc(Oc3ccccc3)cc1)[C@@H](C)CN([C@H](C)CO)C2=O
C[C@@H]1CN([C@@H](C)CO)C(=O)c2cccc(NC(=O)c3ccncc3)c2O[C@@H]1CN(C)S(C)(=O)=O
CN(C)CCCNC(=O)C[C@H]1CC[C@H]2[C@@H](COC[C@H](O)CN2S(=O)(=O)c2ccc(F)cc2)O1
CC1c2nc3ccccc3n2C(CC(=O)NCc2ccc(Cl)cc2)C(=O)N1Cc1ccccc1 (centres undefined)
COc1ccc(S(=O)(=O)Nc2ccc3c(c2)C(=O)N([C@@H](C)CO)C[C@@H](C)[C@H](CN(C)Cc2ccc(C(F)(F)F)cc2)OCCCC[C@@H](C)O3)cc1
COc1ccc(C#Cc2ccc([C@H]3[C@@H](CO)N4C(=O)CN(C(C)=O)C[C@H]34)cc2)cc1
COc1ccc(S(=O)(=O)Nc2ccc3c(c2)C(=O)N([C@H](C)CO)C[C@@H](C)[C@H](CN(C)S(=O)(=O)c2ccccc2)OCCCC[C@@H](C)O3)cc1
O=C(CCN1CCCCC1)N[C@@H]1CC[C@H](CC(=O)N2CCC(Cc3ccccc3)CC2)O[C@H]1CO
COc1cccc(S(=O)(=O)N(C)C[C@H]2Oc3cc(C4=CCCC4)ccc3S(=O)(=O)N([C@@H](C)CO)C[C@H]2C)c1
Cc1ccc(S(=O)(=O)N(C)C[C@@H]2OCCCC[C@H](C)Oc3ccc(NS(=O)(=O)c4ccc(F)cc4)cc3C(=O)N([C@H](C)CO)C[C@H]2C)cc1
COc1cccc(NC(=O)N2CC(=O)N3[C@H](CO)[C@@H](c4ccc(C#CCC5CCCC5)cc4)[C@H]3C2)c1
COc1ccc(S(=O)(=O)N(C)C[C@H]2OCCCC[C@@H](C)Oc3ccc(NS(=O)(=O)c4ccc(C)cc4)cc3C(=O)N([C@@H](C)CO)C[C@@H]2C)cc1
C[C@@H]1CN([C@H](C)CO)C(=O)c2c(c3ccccc3n2C)-c2ccccc2CO[C@H]1CN(C)Cc1cccc2c1OCCCO2
C[C@@H]1CN([C@H](C)CO)S(=O)(=O)c2ccc(C#Cc3ccc(F)cc3)cc2O[C@@H]1CN(C)C(=O)NC1CCCCC1
CNC[C@H]1Oc2ccc(NC(=O)Nc3ccc(F)cc3)cc2CC(=O)N([C@H](C)CO)C[C@@H]1C
C[C@@H]1CN([C@@H](C)CO)C(=O)c2cc(NC(=O)Cc3cn(C)c4ccccc34)ccc2O[C@@H]1CN(C)Cc1ccc(Oc2ccccc2)cc1
C[C@H]1CN([C@@H](C)CO)S(=O)(=O)c2ccc(C#CC3CC3)cc2O[C@@H]1CN(C)Cc1ccc(F)cc1
COc1ccccc1C(=O)Nc1ccc2c(c1)C(=O)N(C)[C@H]1CC[C@H](CC(=O)Nc3cccc(C(C)C)c3)O[C@@H]1CO2
COc1ccc(S(=O)(=O)N(C)C[C@H]2OCCCC[C@H](C)Oc3ccc(NS(=O)(=O)c4ccc(C)cc4)cc3C(=O)N([C@H](C)CO)C[C@H]2C)cc1
CO[C@@H]1CN(C)C(=O)c2ccc(NC(=O)Nc3ccccc3)cc2OC[C@@H](C)N(C(C)=O)C[C@H]1C
CC(=O)N1CC(=O)N2[C@@H](CO)[C@H](c3ccc(-c4ccc(C(=O)N(C)C)cc4)cc3)[C@@H]2C1
CCCNC(=O)N1CC2(C1)[C@H](c1ccccc1)[C@H](CO)N2Cc1cccc(F)c1
C[C@@H]1CN([C@@H](C)CO)C(=O)c2cc(NS(=O)(=O)c3ccccc3)ccc2O[C@@H]1CN(C)Cc1ccc(Oc2ccccc2)cc1
CN(C)C(=O)[C@@H]1[C@@H](CO)[C@@H]2Cn3c(ccc(-c4ccccc4)c3=O)[C@@H]2N1Cc1ccccc1
O=S(=O)(N[C@@H]1CC[C@@H](CCn2cc(Cc3ccccc3)nn2)O[C@H]1CO)c1ccccc1F
C[C@H](CO)N1C[C@H](C)[C@@H](CN(C)Cc2ccccc2)Oc2ccc(N(C)C)cc2C1=O
Cc1ccc(S(=O)(=O)Nc2ccc3c(c2)C(=O)N([C@H](C)CO)C[C@@H](C)[C@H](CN(C)C(=O)Nc2ccc(F)cc2)OCCCC[C@H](C)O3)cc1
O=S(=O)(c1ccc(F)cc1)N1CCCCN2[C@H](CO)[C@H](c3ccc(C#CC4CCCC4)cc3)[C@@H]2C1
COc1ccc(C#Cc2ccc([C@@H]3[C@@H](CO)N4C(=O)CN(C(=O)c5cccnc5)C[C@@H]34)cc2)cc1
C[C@@H]1CCCCO[C@H](CN(C)Cc2ccc(C(=O)O)cc2)[C@H](C)CN([C@H](C)CO)C(=O)c2cc(NS(=O)(=O)c3cccs3)ccc2O1
O=C(NCC[C@H]1CC[C@@H](NC(=O)C2CC2)[C@@H](CO)O1)c1cc(Cl)cc(Cl)c1
COc1ccc(NC(=O)Nc2ccc3c(c2)C(=O)N([C@H](C)CO)C[C@@H](C)[C@@H](CN(C)Cc2ccccc2)OCCCC[C@H](C)O3)cc1
